Data as given in PubChem BioAssay AID1159580 (chemical genetic matrix, 2015).
The campaign covered roughly 5,500 compounds. About 2,000 (36%) were called active. About 18% were inconclusive and are not listed. Rule as the data show it: active = normalized growth mostly below about 0.91 (no sharp cut-off); inconclusive = no clear call, values can overlap the other calls; inactive = mostly above about 0.92. Some of the results follow.

Assay: chemical genetic growth profiling, strain panel (AID 1159580);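 also: tested at 20 µM; growth read once vehicle control cultures reached saturation at 30 °C; 1 = growth at the plate median or of vehicle wells; lower values mean less growth of the strain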
Settings: growth OD

Measured: normalized growth

CCCCCCCCNC(C)C(O)c1ccc(SC(C)C)cc1 (stereo not drawn)
inactive: S. cerevisiae deletion strains, locus YKL068W, active compounds read low 1.02 | S. cerevisiae deletion strains, locus YKL085W, strain MDH1 (second series), active compounds read low 0.936 | S. cerevisiae deletion strains, locus YKL085W, strain MDH1, active compounds read low 0.936 | S. cerevisiae deletion strains, locus YLR113W, strain HOG1, active compounds read low 1.04 | S. cerevisiae deletion strains, locus YNL183C, strain NPR1, active compounds read low 0.916 | S. cerevisiae deletion strains, locus YOR231W, strain MKK1, active compounds read low 0.892 | S. cerevisiae deletion strains, locus YPL256C, strain CLN2, active compounds read low 0.981 | S. cerevisiae deletion strains, locus YPR141C, strain kar3, active compounds read low 1.06
active: S. cerevisiae deletion strains, locus YKL009W, strain mrt4, active compounds read low 0.843 | S. cerevisiae deletion strains, locus YKL160W, strain elf1, active compounds read low 0.0721 | S. cerevisiae deletion strains, locus YKL190W, strain CNB1, active compounds read low 0.0442 | S. cerevisiae deletion strains, locus YKR001C, strain vps1, active compounds read low 0.0592 | S. cerevisiae deletion strains, locus YKR026C, strain gcn3, active compounds read low 0.0783 | S. cerevisiae deletion strains, locus YKR091W, strain srl3, active compounds read low 0.0575 | S. cerevisiae deletion strains, locus YLL001W, strain dnm1, active compounds read low 0.0576 | S. cerevisiae deletion strains, locus YLL026W, active compounds read low 0.0545 | S. cerevisiae deletion strains, locus YLL041C, strain sdh2, active compounds read low 0.0563 | S. cerevisiae deletion strains, locus YLR027C, strain aat2, active compounds read low 0.053 | S. cerevisiae deletion strains, locus YLR039C, strain RIC1, active compounds read low 0.0765 | S. cerevisiae deletion strains, locus YLR058C, strain SHM2, active compounds read low 0.0441 | S. cerevisiae deletion strains, locus YLR102C, strain apc9, active compounds read low 0.0595 | S. cerevisiae deletion strains, locus YLR221C, strain rsa3, active compounds read low 0.0556 | S. cerevisiae deletion strains, locus YLR258W, strain gsy2, active compounds read low 0.0584 | S. cerevisiae deletion strains, locus YLR262C, strain YPT6 (second series), active compounds read low 0.0924 | S. cerevisiae deletion strains, locus YLR262C, strain YPT6, active compounds read low 0.0999 | S. cerevisiae deletion strains, locus YLR268W, strain sec22, active compounds read low 0.0594 | S. cerevisiae deletion strains, locus YLR320W, strain mms22, active compounds read low 0.0684 | S. cerevisiae deletion strains, locus YLR330W, strain CHS5, active compounds read low 0.0493 | S. cerevisiae deletion strains, locus YLR342W, strain FKS1 (second series), active compounds read low 0.06 | S. cerevisiae deletion strains, locus YLR342W, strain FKS1, active compounds read low 0.0614 | S. cerevisiae deletion strains, locus YLR357W, strain rsc2, active compounds read low 0.111 | S. cerevisiae deletion strains, locus YLR370C, strain arc18, active compounds read low 0.0598 | S. cerevisiae deletion strains, locus YLR371W, strain rom2, active compounds read low 0.0595 | S. cerevisiae deletion strains, locus YLR384C, strain iki3, active compounds read low 0.0596 | S. cerevisiae deletion strains, locus YLR418C, strain cdc73, active compounds read low 0.0837 | S. cerevisiae deletion strains, locus YML016C, strain PPZ1, active compounds read low 0.0438 | S. cerevisiae deletion strains, locus YML032C, strain rad52, active compounds read low 0.0627 | S. cerevisiae deletion strains, locus YML120C, strain ndi1, active compounds read low 0.0554 | S. cerevisiae deletion strains, locus YML124C, strain tub3, active compounds read low 0.0561 | S. cerevisiae deletion strains, locus YMR058W, strain fet3, active compounds read low 0.0583 | S. cerevisiae deletion strains, locus YMR078C, strain ctf18, active compounds read low 0.0681 | S. cerevisiae deletion strains, locus YMR125W, strain sto1, active compounds read low 0.0638 | S. cerevisiae deletion strains, locus YMR129W, active compounds read low 0.057 | S. cerevisiae deletion strains, locus YMR205C, strain PFK2, active compounds read low 0.0745 | S. cerevisiae deletion strains, locus YMR223W, strain ubp8, active compounds read low 0.0556 | S. cerevisiae deletion strains, locus YMR231W, strain pep5, active compounds read low 0.0629 | S. cerevisiae deletion strains, locus YMR263W, strain SAP30, active compounds read low 0.0563 | S. cerevisiae deletion strains, locus YMR307W, strain GAS1, active compounds read low 0.113 | S. cerevisiae deletion strains, locus YNL067W, strain RPL9B, active compounds read low 0.0464 | S. cerevisiae deletion strains, locus YNL071W, strain lat1, active compounds read low 0.0586 | S. cerevisiae deletion strains, locus YNL128W, strain TEP1, active compounds read low 0.0711 | S. cerevisiae deletion strains, locus YNL209W, strain ssb2, active compounds read low 0.057 | S. cerevisiae deletion strains, locus YNL233W, strain BNI4, active compounds read low 0.0511 | S. cerevisiae deletion strains, locus YNL248C, strain rpa49, active compounds read low 0.0589 | S. cerevisiae deletion strains, locus YNL250W, strain rad50, active compounds read low 0.849 | S. cerevisiae deletion strains, locus YNL271C, strain bni1, active compounds read low 0.501 | S. cerevisiae deletion strains, locus YNL298W, strain CLA4, active compounds read low 0.357 | S. cerevisiae deletion strains, locus YNL307C, strain MCK1, active compounds read low 0.0662 | S. cerevisiae deletion strains, locus YNL322C, strain KRE1 (second series), active compounds read low 0.0644 | S. cerevisiae deletion strains, locus YNR049C, strain mso1, active compounds read low 0.0544 | S. cerevisiae deletion strains, locus YNR052C, strain pop2, active compounds read low 0.0594 | S. cerevisiae deletion strains, locus YOL006C, strain TOP1, active compounds read low 0.0984 | S. cerevisiae deletion strains, locus YOL012C, strain htz1 0.143 | S. cerevisiae deletion strains, locus YOL147C, strain pex11, active compounds read low 0.056 | S. cerevisiae deletion strains, locus YOR001W, strain rrp6, active compounds read low 0.0598 | S. cerevisiae deletion strains, locus YOR061W, strain CKA2, active compounds read low 0.0463 | S. cerevisiae deletion strains, locus YOR069W, strain VPS5, active compounds read low 0.0445 | S. cerevisiae deletion strains, locus YOR070C, strain gyp1, active compounds read low 0.0552 | S. cerevisiae deletion strains, locus YOR080W, strain dia2, active compounds read low 0.0613 | S. cerevisiae deletion strains, locus YOR083W, strain WHI5, active compounds read low 0.0558 | S. cerevisiae deletion strains, locus YOR106W, strain vam3, active compounds read low 0.0599 | S. cerevisiae deletion strains, locus YOR136W, strain idh2, active compounds read low 0.0657 | S. cerevisiae deletion strains, locus YOR144C, strain elg1, active compounds read low 0.0549 | S. cerevisiae deletion strains, locus YOR184W, strain ser1, active compounds read low 0.0604 | S. cerevisiae deletion strains, locus YOR265W, strain rbl2, active compounds read low 0.056 | S. cerevisiae deletion strains, locus YOR270C, strain vph1, active compounds read low 0.0763 | S. cerevisiae deletion strains, locus YOR290C, strain snf2, active compounds read low 0.0566 | S. cerevisiae deletion strains, locus YOR316C, strain cot1, active compounds read low 0.057 | S. cerevisiae deletion strains, locus YPL051W, strain arl3, active compounds read low 0.0586 | S. cerevisiae deletion strains, locus YPL055C, strain LGE1, active compounds read low 0.0576 | S. cerevisiae deletion strains, locus YPL078C, strain atp4, active compounds read low 0.0619 | S. cerevisiae deletion strains, locus YPL106C, strain sse1, active compounds read low 0.0837 | S. cerevisiae deletion strains, locus YPL240C, strain hsp82, active compounds read low 0.0552 | S. cerevisiae deletion strains, locus YPR119W, strain clb2, active compounds read low 0.0589 | S. cerevisiae deletion strains, locus YPR163C, strain tif3, active compounds read low 0.0677 | S. cerevisiae deletion strains, locus YPR167C, strain met16, active compounds read low 0.0591 | S. cerevisiae deletion strains, strain wtn01, active compounds read low 0.0573 | S. cerevisiae strains, strain wild type, active compounds read low 0.0449
